Several values for one entry are separate records, joined by “and”; a condition that tells them apart may be missing. Equal entries are not always repeated. Results filed as inconclusive are left out. Activity calls are given as the source filed them. The calls were made as follows: active = hit-call score of the fitted dose curve at least 0.9, where 1 is the maximum; inconclusive = response in the unintended direction; inactive = score below 0.9.
Assay: ATG_XTT_Cytotoxicity: Cytotoxicity Assessment in the Attagene TRANS-FACTORIAL HepG2 Assay (AID 2283584);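 as to AC50: cells exposed to compound for 24 h before reading; active means loss of viability signal versus DMSO baseline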
Description: ATG_XTT_Cytotoxicity is a cell-based, single-readout assay that uses HepG2, a human liver cell line, with measurements taken at 24 hours after chemical dosing in a 24-well plate.ATG_XTT_Cytotoxicity is one of one assay component(s) measured or calculated from the ATG_XTT_Cytotoxicity assay. It is designed to make measurements of cell number, a form of viability reporter, as detected with […] signals by XTT cytotoxicity assay technology.Data from the assay component ATG_XTT_Cytotoxicity was analyzed into 1 assay endpoint. This assay endpoint, ATG_XTT_Cytotoxicity, was analyzed in the positive analysis fitting direction relative to DMSO as the negative control and baseline of activity. Using a type of viability reporter, loss-of-signal activity can be used to understand changes in the viability. Furthermore, this assay endpoint can be referred to as a primary readout, because the performed assay has only produced 1 assay endpoint. To generalize the intended target to other relatable targets, this assay endpoint is annotated to the cell cycle intended target family, where the subfamily is cytotoxicity.
Human liver HepG2 cells are transiently transfected with multiple reporter transcription units (MRTUs) in 6-well plates using FuGene 6 reagent (Roche; 3 ml FuGene/1 mg DNA). The MRTU constructs are regulated by a cis-regulating element (promoter). […] A major difference between the CIS and TRANS system is that in CIS activities of endogenous TFs are measured, whereas the TRANS assay evaluates changes in activities of exogenous, chimeric NR-Gal4 proteins. […] At the end of 24 hour incubation, total RNA was isolated using TriZol reagent (Invitrogen). The isolated RNA is then reverse-transcribed using oligo(dT) primer and Mo-MLV reverse transcriptase (Invitrogen) with DNAse I (Ambion) treatment for 30 min. The one-tenth of the produced cDNA was amplified by PCR using Taq DNA polymerase (Invitrogen) and two reporter sequence-specific primers. The PCR products were fluorescently labeled by primer extension with 6-arboxyfluorescein (6-FAM) 5'-labeled reporter sequence-specific primer (2 min at 95 C, 20 s at 68 C and 10 min at 72 C) and these products were digested with 5U of HpaI (New England Biolabs) for 2h at 37 C. The fragments were purified using Qiaquick PCR columns (Qiagen), analyzed on an ABI 3130xL genetic analyzer (Applied Biosystems) with peak positions identified by using a set of X-rhodamine (ROX)-labeled MapMarker1000 molecular weight standards (BioVentures). The raw capillary electrophoresis data was processed using Attagraph software (Attagene).

Structure (SMILES)	outcome	AC50
N#Cc1c(-c2ccc(Cl)cc2)[nH]c(C(F)(F)F)c1Br	inactive	–
CCOP(=S)(Oc1ccc([N+](=O)[O-])cc1)c1ccccc1 (stereo not given)	inactive	–
Nc1ccc([N+](=O)[O-])cc1Cl	inactive	–
CCCN(CCC)c1c([N+](=O)[O-])cc(C(C)C)cc1[N+](=O)[O-]	inactive	–
N#Cc1cc([N+](=O)[O-])ccc1N	inactive	–
CC1=C(C(=O)Nc2ccccc2)S(=O)(=O)CCO1	inactive	–
CCOP(=S)(OCC)SCn1nnc2ccccc2c1=O	inactive	–
CC(=O)CCc1ccc2c(c1)OCO2	inactive	–
CCCCN(CCCC)SN(C)C(=O)Oc1cccc2c1OC(C)(C)C2	inactive	–
CCN(CC)c1ccccc1	inactive	–
c1ccc(OP(Oc2ccccc2)Oc2ccccc2)cc1	inactive	–
C/C(=N\NC(=O)Nc1cc(F)cc(F)c1)c1ncccc1C(=O)O	inactive	–
CCOc1ccc(C(C)(C)COCc2cccc(Oc3ccccc3)c2)cc1	inactive	–
CC(C)Nc1ccc(Nc2ccccc2)cc1	inactive	–
O=C(O)C(Cl)Cl	inactive	–
CCOP(=O)(O)C(N)=O	inactive	–
c1nc[nH]n1	inactive	–
Cc1cc(C)c(C(=O)P(=O)(c2ccccc2)c2ccccc2)c(C)c1	inactive	–
CC(C)(C)OOC(C)(C)C	inactive	–
CCOP(=S)(OCC)SCSc1ccc(Cl)cc1	inactive	–

Structure (SMILES)	outcome	AC50
O=c1[nH]c2ccccc2c(=O)o1	inactive	–
N#Cc1ccc(O)cc1	inactive	–
CCCCCCCc1ccc(O)cc1	–	152 µM (active) and 185 µM (active) and 129 µM (active)
OCC1CO1 (stereo not given)	inactive	–
CCNc1nc(Cl)nc(NC(C)(C)C)n1	inactive	–
NNC(N)=S	inactive	–
CCCCOCC1CO1 (stereo not given)	inactive	–
CC(O)C#N (stereo not given)	inactive	–
O=S1(=O)OCC2C(CO1)C1(Cl)C(Cl)=C(Cl)C2(Cl)C1(Cl)Cl (stereo not given)	inactive	–
O=C(CBr)OCc1ccccc1	inactive	–
Cc1ccc2c(c1N)C(=O)c1ccccc1C2=O	inactive	–
ClC(Cl)c1ccccc1	inactive	–
CO/N=C(/C(=O)OC)c1ccccc1COc1ccccc1C	inactive	–
CCOC(=O)c1ccccc1N	inactive	–
CC(C)(C)c1ccccc1OP(=O)(Oc1ccccc1)Oc1ccccc1	inactive	–
O=[N+]([O-])c1cc(Cl)ccc1Cl	inactive	–
O=c1ssc(Cl)c1Cl	inactive	–
CCCCOCCOP(=O)(OCCOCCCC)OCCOCCCC	inactive	–
CCOP(=S)(OCC)SCS(=O)(=O)CC	inactive	–
CCC1(c2ccccc2)C(=O)N=C(O)NC1=O (stereo not given)	inactive	–
